Screens (PubChem BioAssay)
TDP1 cell CPT = qHTS for Inhibitors of human tyrosyl-DNA phosphodiesterase 1 (TDP1): qHTS in cells in presence of CPT | chicken DT40 Tdp1-/-;hTDP1 cells + 20 nM CPT, ATP luminescence, 48 h | Potency, µM (highest dose often 46.2 µM), for inactives: at the top dose activity change, negative = growth inhibition, hits mostly inhibitors | actives 12% (n = 420,000); also: potency is read from the fitted curve at half-maximal effect; nearly all actives have a fitted effect of over 55% in size
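Chicken DT40 Tdp1-/- cells complemented with human TDP1, 400 cells/well, exposed to compounds plus 20 nM camptothecin for at least 48 h at 37 C; viability read as ATP content by CellTiter-Glo luminescence.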
HT1080-NT tox = qHTS for induction of synthetic lethality in tumor cells producing 2HG: qHTS for the HT-1080-NT fibrosarcoma cell line | HT-1080-NT fibrosarcoma viability, CellTiter-Glo ATP luminescence, 48 h | Potency, µM (top dose mostly 46.1 µM), for the others: at the highest dose activity, negative = less viability, most hits filed as cytotoxic | actives 1.6% (n = 360,000);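 also: NT is the 2HG producing partner of a matched IDH1 knockdown line; potency is read from the fitted curve at half-maximal effect; 0% = DMSO-treated cells and -100% = media-only wells without cells; nearly all actives have a fitted effect of over 55% in size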
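Compounds were tested in concentration-response format on HT-1080-NT cells for 48 hours at 37 degrees C. Cell viability came from CellTiter-Glo luminescence; curves were classified by r2, response magnitude and activity.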
HT1080 IDH1KD tx = qHTS for induction of synthetic lethality in tumor cells producing 2HG: qHTS for the HT-1080-IDH1KD cell line | actives 2% (n = 360,000) | HT-1080 IDH1 knockdown viability, ATP luminescence, 48 h | AID 686971, 2013 | Potency, µM (series often up to 46.1 µM), without a hit: at the highest dose activity, negative = toxicity, most hits filed as cytotoxic;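 also: potency is read from the fitted curve at half-maximal effect; 0% = DMSO wells and -100% = cell-free medium wells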
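Using the IDH1-knockdown HT-1080 line run in the same batch and compound series as the NT line, viability after 48 h at 37 °C was determined by CellTiter-Glo luminescence and expressed as % activity.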
IL-1B inflam inh = qHTS for Inhibitors of Inflammasome Signaling: IL-1-beta AlphaLISA Primary Screen; THP-1 LPS/ATP IL-1B secretion, AlphaLISA, 16 h; hits give low values; activity change, % at 57.5 µM; actives 4.7% (n = 360,000); in the data active = activity change below about -50%; inconclusive = mostly about -30% to -49%
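Secreted IL-1B measured by AlphaLISA bead assay after 16 h compound exposure of THP-1 cells; compounds (final up to 57.5 uM) added 1 h before LPS (250 ng/mL) and ATP (1.25 mM) stimulation; lower signal means less secretion.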
ELG1 DNA repair = qHTS screen for small molecules that inhibit ELG1-dependent DNA repair in human embryonic kidney (HEK293T) cells expressing luciferase-tagged ELG1; HEK293T ELG1-luciferase reporter, luminescence, 16 h; DNA damage induced by 5-fluorouridine; actives 2.3% (n = 330,000); Potency, µM (titrated, usually from 46.1 µM), without a hit: at the top dose activity change, negative = inhibition, most hits filed as inhibitors; also: potency is read from the fitted curve at half-maximal effect; nearly all actives have a fitted effect of over 55% in size
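Overnight (16 hr) co-exposure of 2,000 cells/well to 5-fluorouridine and compound at 37 °C preceded detection. Luciferase was quantified via ONE-Glo luminescence; loss of signal denotes inhibition.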
DT40 TDP1 no CPT = qHTS for Inhibitors of human tyrosyl-DNA phosphodiesterase 1 (TDP1): qHTS in cells in absence of CPT | DT40 Tdp1-/- hTDP1 cells, no CPT, ATP luminescence, 48 h | Potency, µM (top dose mostly 46.2 µM), inactives show top-dose activity change, negative = growth inhibition, actives largely listed as inhibitors | actives 15% (n = 420,000) | AID 686978, 2013; also: potency is read from the fitted curve at half-maximal effect; nearly all actives have a fitted effect of over 55% in size
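No-CPT arm: Tdp1-/-;hTDP1 DT40 cells (400/well) plus compounds, incubated ≥48 hr at 37 °C. Readout CellTiter-Glo luminescence.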
Starred values were filed as active, the others as inactive; ? = inconclusive; · = no result shown; [ ] = dose if it differs, or a comment. An excerpt weighted towards active compounds, which were near 19% of everything screened. Unless noted, calls follow the shape of the dose curve; as a rule, active = well fitted curve in the direction sought with a large enough effect; inconclusive = small, poorly fitted or top-dose-only effect, or another doubt; inactive = no such curve, though single readings can be large; an effect the other way counts as inactive or inconclusive. Unless noted, % is scaled to controls: 0 for no effect and ±100 for the full control effect.

SMILES	TDP1 cell CPT	HT1080-NT tox	HT1080 IDH1KD tx	IL-1B inflam inh	ELG1 DNA repair	DT40 TDP1 no CPT
CC(C)c1ccc(C(C(=O)NC2CCCC2)N(C(=O)c2csnn2)C2CC2)cc1 (stereo not given)	-30%	2%	-3%	-9	-2%	?
O=C(CN(c1ccc(F)cc1)S(=O)(=O)c1ccc2c(c1)OCCO2)NCc1ccccc1	-17%	-28%	?	54	-10%	-30%
CC(=NNC(=S)N1CC2CCC(CC2)C1)c1ccccn1	0.0082µM*	-23%	-17%	41	·	0.018µM*
COc1cc(C(C)=O)ccc1OC(=O)N1CCOCC1	-16%	-1%	-1%	19	·	-20%
O=c1cc(-c2ccccc2)n2c(SCc3ccc([N+](=O)[O-])cc3)nnc2[nH]1	-118%	·	·	·	·	-18%
CCN1C(=O)C(CC(=O)Nc2ccc(OC)cc2)N(CCc2ccc(F)cc2)C1=S (stereo not given)	21µM*	?	?	-64*	?	16µM*
COc1cccc(CNC(=O)Cn2c(=O)n3nc(-c4cccc(F)c4)nc3c3ccccc32)c1	-6%	·	·	·	·	-13%
Fc1ccc(Nc2ncnc3ccc(-c4ccoc4)cc23)cc1	15µM*	·	·	·	·	?
CCC(C)NC(=O)c1cc2c(=O)[nH]c3ccc(C)cc3c2s1 (stereo not given)	?	9%	11%	-53*	-11%	?
CCOc1ccc(NC(=O)CN(C)C(=O)CCCOc2ccc(Cl)c(C)c2)cc1OCC	15µM*	-4%	-4%	-16	?	23µM*
CCc1ccc(Nc2n[n+](-c3ccccc3)c(-c3c(Cl)cccc3Cl)s2)cc1	23µM*	21µM*	?	-92*	-11%	15µM*
CCn1nc(C)c(CCN(C)C(=O)Nc2cc(OC)c(OC)c(OC)c2)c1C	-1%	·	·	·	·	-12%
Cc1ccc(NC(=S)N=Nc2c(O)n(C)c3ccc(S(=O)(=O)N4CCOCC4)cc23)cc1C	2.1µM*	-13%	?	19	11%	3.7µM*
CC(C)C(=O)N(c1ccc2oc(=O)sc2c1)S(=O)(=O)c1ccccc1	?	?	?	2	-7%	?
CCOC(=O)[C@]12CCCC=C1N(CCc1ccc(OC)c(OC)c1)C(=O)[C@H](CC(=O)N1CCCC1)C2	12µM*	0%	-20%	-11	·	9.2µM*
CC[C@]12c3[nH]c4ccccc4c3CCN1C(=O)C(CC(=O)NCc1cccc(C(F)(F)F)c1)C[C@@H]2C(=O)N1CCN(C(=O)C2CC2)CC1 (stereo not given in full)	?	-3%	-3%	-22	-17%	23µM*
CC(NC(=O)c1ccc(N2Cc3ccccc3Oc3ncccc32)s1)c1ccccc1 (stereo not given)	-21%	·	·	·	·	?
Cn1c(=O)[nH]c(=O)c2c1nc(SCc1ccccc1Cl)n2CC(N)=O	·	·	·	·	10%	·
CC1Cc2cc(S(=O)(=O)CCC(=O)Nc3ccc(F)cc3Cl)ccc2N1C(=O)C1CC1 (stereo not given)	23µM*	·	·	·	·	13µM*
Fc1ccc2nc(Nc3nc4cc5c(cc4s3)OCCO5)sc2c1	16µM*	-12%	?	0	?	?
Cc1ccc(NC(=O)C2CCN(C(=O)c3ccccc3C)CC2)cc1	1%	-2%	-7%	22	-17%	-28%
